The text below walks through data of paper PMC8384837, “Expanding the binding specificity for RNA recognition by a PUF domain”.

Holding throughout (test): yeast three-hybrid, YBZ-1, SC-Leu-His + 0.5 mM 3-AT, 4 days
Details in all cases: tags: N-Gal4 AD-HA kept; label: inside an RPR1-promoter hybrid RNA with tandem MS2 sites; ssRNA

Test [1] addresses PUM1 PUF domain R7-SRR (Homo sapiens, UniProt Q14671 828-1176, N1080R;E1083R). An outline of the steps: (§1)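 Each repeat of the Pumilio-1 PUF domain was randomized at its three base-contacting residues, and these libraries were co-expressed from a centromeric plasmid with matching RNA elements in strain YBZ-1. After four days on SC-Leu (input) or SC-Leu-His + 0.5 mM 3-AT (selection), the repeat regions were PCR-amplified and Illumina-sequenced. The interaction score compares variant frequency between input and selection as a log change, computed in log2 with a pseudocount of 1 for absent variants.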

Test [2] deals with PUM1 PUF domain R7-ERK (Homo sapiens, UniProt Q14671 828-1176, S1079E;N1080R;E1083K). An outline of the steps: as §1
The target in test [3] is PUM1 PUF domain R7-KHS (Homo sapiens, UniProt Q14671 828-1176, S1079K;N1080H;E1083S). Summed up: as §1
In test [4] the target is PUM1 PUF domain R1-VRR (Homo sapiens, UniProt Q14671 828-1176, S863V;Q867R). An outline of the steps: as §1
The target of test [5] is PUM1 PUF domain R1-RCC (Homo sapiens, UniProt Q14671 828-1176, S863R;R864C;Q867C). Summed up: as §1
For test [6], the target named is T1, PUM1 PUF domain R6-CFN (Homo sapiens, UniProt Q14671 828-1176, N1043C;Y1044F;Q1047N).
T1 sequence: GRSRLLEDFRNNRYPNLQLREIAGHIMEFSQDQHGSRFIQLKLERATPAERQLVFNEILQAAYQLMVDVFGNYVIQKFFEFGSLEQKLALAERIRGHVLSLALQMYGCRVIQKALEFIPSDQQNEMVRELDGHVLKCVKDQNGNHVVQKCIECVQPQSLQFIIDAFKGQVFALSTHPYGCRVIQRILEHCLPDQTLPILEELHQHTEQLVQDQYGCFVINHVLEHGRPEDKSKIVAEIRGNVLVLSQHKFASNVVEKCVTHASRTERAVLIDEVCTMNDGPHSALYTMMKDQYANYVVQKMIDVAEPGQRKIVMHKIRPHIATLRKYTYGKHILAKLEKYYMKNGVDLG
Summed up:
as §1

The target in test [7] is PUM1 PUF domain R8-KFC (Homo sapiens, UniProt Q14671 828-1176, N1122K;Y1123F;Q1126C). Summed up:
as §1

For test [8], the target named is PUM1 PUF domain R8-CFR (Homo sapiens, UniProt Q14671 828-1176, N1122C;Y1123F;Q1126R). Summed up:
as §1

As to “GGCUAGAACUAGUGGAUCCCCCGGCGCCCGGCGGCUCGAGCCCGGGUAAGUUUAAAUAGUCUGCAUGCCGCCGGGCGCCAUGCCUGCAGGUCGACUCUAGAAAACAUG”, in test [1], the binding signal is 2.68 log2 enrichment (interaction score).
As for “GGCUAGAACUAGUGGAUCCCCCGGCGCCCGGCGGCUCGAGCCCGGGUAAGUCUAAAUAGUCUGCAUGCCGCCGGGCGCCAUGCCUGCAGGUCGACUCUAGAAAACAUG”, the binding signal in test [1] is 2.92 log2 enrichment (interaction score); in test [2] it was 5.87 log2 enrichment (interaction score); in test [3], 3.33 log2 enrichment (interaction score).
Turning to “GGCUAGAACUAGUGGAUCCCCCGGCGCCCGGCGGCUCGAGCCCGGGUAAGUGUAAAUCGUCUGCAUGCCGCCGGGCGCCAUGCCUGCAGGUCGACUCUAGAAAACAUG”, the binding signal in test [4] is 2.85 log2 enrichment (interaction score).
On to “GGCUAGAACUAGUGGAUCCCCCGGCGCCCGGCGGCUCGAGCCCGGGUAAGUGUAAAUGGUCUGCAUGCCGCCGGGCGCCAUGCCUGCAGGUCGACUCUAGAAAACAUG”, for which the binding signal in test [5] is 2.4 log2 enrichment (interaction score).
As for “GGCUAGAACUAGUGGAUCCCCCGGCGCCCGGCGGCUCGAGCCCGGGUAAGUGUAAAUUGUCUGCAUGCCGCCGGGCGCCAUGCCUGCAGGUCGACUCUAGAAAACAUG”, the binding signal in test [5] was 2.58 log2 enrichment (interaction score); in test [4], 1.88 log2 enrichment (interaction score).
In the case of “GGCUAGAACUAGUGGAUCCCCCGGCGCCCGGCGGCUCGAGCCCGGGUAAGUGAAAAUAGUCUGCAUGCCGCCGGGCGCCAUGCCUGCAGGUCGACUCUAGAAAACAUG”, the binding signal in test [6] is 5.35 log2 enrichment (interaction score).
“GGCUAGAACUAGUGGAUCCCCCGGCGCCCGGCGGCUCGAGCCCGGGUAAGCGUAAAUAGUCUGCAUGCCGCCGGGCGCCAUGCCUGCAGGUCGACUCUAGAAAACAUG”: the binding signal in test [7] is 6.35 log2 enrichment (interaction score); in test [8], 4.3 log2 enrichment (interaction score).
As for “GGCUAGAACUAGUGGAUCCCCCGGCGCCCGGCGGCUCGAGCCCGGGUAAGUAUAAAUAGUCUGCAUGCCGCCGGGCGCCAUGCCUGCAGGUCGACUCUAGAAAACAUG”, the binding signal in test [3] was 2.08 log2 enrichment (interaction score).
